Source: PubChem BioAssay AID1069 (NMMLSC, 2008)
A number with no mark means an inactive call. Calls of active or inactive are those of the source.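 The calls were made as follows: active = high combined rank on largest and smallest cell-count-weighted shift across three tests, rank score above 45, floors 50 and 25 (some results past the limit were not filed as active); inactive = the rest.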

assay: activators of LNCaP cell differentiation, retest, confirmation, side scatter shift, flow cytometry (AID 1069); settings: 4 d, at 100 µM, active compounds read high;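 also: LNCaP human prostate cancer cells in low-serum medium with charcoal-stripped FBS; percent of cells with raised granularity gated so DMSO controls show 10%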

Row | SMILES | side scatter shift
1 | COc1ccc(Nc2nc(N3CCCC3)c3ccccc3n2)cc1 | 14%
2 | O=C(NCCCN1CCOCC1)c1cc2c(s1)CSC2 | 13.1%
3 | O=C(NCCCN1CCN(c2cccc(Cl)c2)CC1)c1ccc(N2CCCC2=O)cc1 | 7.7%
4 | O=C(c1ccc2c(c1)OCCO2)N1CCCCC1 | 7.7%
5 | Cc1nn(Cc2ccc(F)cc2)c(C)c1NC(=O)c1cc(-c2ccc3c(c2)OCO3)on1 | 4.8%
6 | O=C(NCCCN1CCN(c2cccc(Cl)c2)CC1)c1nc(-c2ccncc2)no1 | 36.1%
7 | CCOC(=O)N1CCC(=C2c3ccc(Cl)cc3CCc3cccnc32)CC1 | 28.6%
8 | Cc1ccc(Cn2c(C(=O)NCCCN3CCOCC3)cc3sccc32)cc1 | 20.1%
9 | Cn1c(C(=O)NCCCN2CCN(c3ccccc3F)CC2)cc2c(=O)n(C)c3ccccc3c21 | 20%
10 | O=C(NCC1CCCO1)C1CC(c2ccc(Cl)c(Cl)c2)=NO1 (configuration not stated) | 8.2%
11 | Cc1ccccc1OCc1nc(-c2ccc(NC(=O)c3ccc4c(c3)OCO4)cc2)no1 | 32.3%
12 | CCCc1cc(-c2n[nH]c(C)c2-c2ccc(C(=O)OCC)o2)c(O)cc1O | 42.9%
13 | CCOC(=O)Cn1nc(-c2ccc(Cl)cc2)cc1N | 11.4%
14 | CCOC(=O)c1c(-c2ccc(C)o2)csc1NC(=O)CN1CCN(CC)CC1 | 22.2%
15 | O=C(Cn1cnc2ccccc2c1=O)NCCC(=O)N1CCN(c2ccccc2)CC1 | 17.1%
16 | CCN(CCNC(=O)C1CCCN(Cc2nc(-c3ccc(OC)cc3)oc2C)C1)c1ccccc1 (configuration not stated) | 27.8%
17 | Cc1oc(-c2ccccc2F)nc1CN1CCC(C(=O)NCc2cccnc2)CC1 | 8.3%
18 | COc1ccc(-c2noc(-c3cc(Cl)ccc3Cl)n2)cc1OC | 49.4%
19 | O=C(CCNC(=O)Cn1ccc2ccccc2c1=O)NCCCN1CCN(c2ccc(F)cc2)CC1 | 21.8%

Row | SMILES | side scatter shift
20 | COc1ccc(-n2cc(-c3ccccc3)c3c(N4CCN(CCO)CC4)ncnc32)cc1 | 33.3%
21 | Cn1nc(-c2ccc(Cl)cc2)c2cc(C(=O)NCCN3CCOCC3)sc21 | 30%
22 | Cc1cc(N2CCN(C)CC2)nc2ccc(NC(=O)c3ccc4c(c3)OCO4)cc12 | 71.9% (active)
23 | O=c1c2ccccc2nnn1CSc1nnc2sc3ccccc3n12 | 15.6%
24 | COc1ccc(OC)c(N=Cc2c(O)[nH]c3ccccc23)c1 | 7.2%
25 | Cc1onc(-c2ccccc2Cl)c1C(=O)N(C)C1CCCCC1 | 16%
26 | Oc1c(CN2CCCCC2)cc(COCc2ccccc2)c2cccnc12 | 5.7% (active)
27 | Cc1oc(-c2cccc(Cl)c2)nc1CN1CCC(C(=O)NCc2ccco2)CC1 | 35%
28 | COCCCN(C(=O)Nc1ccccc1)C(C)c1ccncc1 (configuration not stated) | 9.2%
29 | CCS(=O)(=O)N1CCC(C(=O)NCCCN2CCN(c3ccccc3F)CC2)CC1 | 13.3%
30 | COc1cccc(-c2cc(C(=O)N3CCN(C(c4ccccc4)c4ccccc4)CC3)no2)c1 | 9.8%
31 | COc1ccc(S(=O)(=O)Nc2ccc(F)c(Cl)c2)cc1OC | 44.4%
32 | COc1ccc(-c2cc3c(=O)n(CC(=O)NC4CCN(Cc5ccccc5)CC4)ncn3n2)cc1 | 36.1%
33 | O=C(NCCCN1CCN(c2ccccc2F)CC1)C1CCCN(S(=O)(=O)c2cnc[nH]2)C1 (configuration not stated) | 7.3%
34 | CCN1CCN(C(=O)C2CCN(Cc3nc(-c4cccc(Cl)c4)oc3C)CC2)CC1 | 16.7%
35 | Cc1oc(-c2ccc(Cl)cc2)nc1CN1CCC(C(=O)NCCCN2CCCC2=O)CC1 | 11.8%
36 | COc1ccc(-c2ccc(-c3nnn(CC(C)=O)n3)cc2)cc1 | 11.7%
37 | CCOC(=O)N1CCN(C(=O)C2CCCN(Cc3nc(-c4ccc(Cl)cc4)oc3C)C2)CC1 (configuration not stated) | 20%
